From PubChem BioAssay (NCATS)
Several values for one entry are separate records, joined by “and”; a condition that tells them apart may be missing. Equal values may be shown once. Inconclusive results are not listed. Activity calls are given as the source filed them. Unless noted, calls follow the shape of the dose curve; as a rule, active = well fitted curve in either direction with a large enough effect (not every such curve was filed as active); inconclusive = small, poorly fitted or top-dose-only effect, or another doubt; inactive = flat fitted curve, though single readings scatter.

How the values were obtained:
[1] = AP1 Signaling Pathway (AID 357); conditions: ME-180 AP-1-bla reporter, EGF-induced, beta-lactamase ratio, 5 h; also: % is scaled to controls: 0 for no effect and ±100 for the full control effect
How it was run: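 Titration-series screen for positive or negative modulators of EC50 EGF-induced signaling in ME-180 cells carrying an AP-1-driven beta-lactamase reporter. After 5 hours at 37 degrees Celsius, CCF4 460nm/530nm emission ratio gave %Activity; AC50 values derived.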

[2] = Stat Signaling Pathway (AID 446); conditions: ME-180 SIE beta-lactamase reporter, IL-6 stimulated, 5 h;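 also: ME-180 cervical cancer cells given 40 pM IL-6 alongside compound; SIE-controlled beta-lactamase reporter measured as 460/530 nm FRET emission ratio; % is scaled to controls: 0 for no effect and ±100 for the full control effect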
How it was run: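 Screening format detects activators and inhibitors alike: ME-180 SIE-bla cells stimulated at 40 pM IL-6 for 5 hrs with compound, then dual-emission beta-lactamase read at 405 nm excitation.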

[3] = molecular target: Mitogen-activated protein kinase 10 (Mus musculus) (UniProt Q61831); assay: JNK3 AlphaScreen Assay (AID 530); conditions: JNK3 lysate, c-Jun phosphorylation; series mostly up to 57.1 µM;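 also: kinase came from lysate of stimulated human HepG2 cells; signal reports phosphorylation of biotinylated GST-cJun 1-79 at Ser73 with 10 µM ATP; % is scaled to controls: 0 for no effect and ±100 for the full control effect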
How it was run: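 Inhibitors reduce antibody binding to phosphorylated biotin-cJun, lowering AlphaScreen luminescence. Lysates from HepG2 cells pre-activated by IL-1beta plus TNF-alpha supplied JNK3; compounds were titrated.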

[4] = molecular target: 3',5'-cyclic-AMP phosphodiesterase 4B (Homo sapiens) (UniProt Q07343); assay: qHTS Assay for Inhibitors of PDE-IV (AID 607; active = well fitted activation curve with a large enough effect in the main read-out, with a control signal flat, not every such curve was filed as active; also: % of control where 0% means no effect); conditions: HEK293 ACTOne CNG channel cells, membrane potential fluorescence; series mostly up to 22.9 µM
3',5'-cyclic-AMP phosphodiesterase 4B (Homo sapiens), sequence (Q07343 whole entry, looked up): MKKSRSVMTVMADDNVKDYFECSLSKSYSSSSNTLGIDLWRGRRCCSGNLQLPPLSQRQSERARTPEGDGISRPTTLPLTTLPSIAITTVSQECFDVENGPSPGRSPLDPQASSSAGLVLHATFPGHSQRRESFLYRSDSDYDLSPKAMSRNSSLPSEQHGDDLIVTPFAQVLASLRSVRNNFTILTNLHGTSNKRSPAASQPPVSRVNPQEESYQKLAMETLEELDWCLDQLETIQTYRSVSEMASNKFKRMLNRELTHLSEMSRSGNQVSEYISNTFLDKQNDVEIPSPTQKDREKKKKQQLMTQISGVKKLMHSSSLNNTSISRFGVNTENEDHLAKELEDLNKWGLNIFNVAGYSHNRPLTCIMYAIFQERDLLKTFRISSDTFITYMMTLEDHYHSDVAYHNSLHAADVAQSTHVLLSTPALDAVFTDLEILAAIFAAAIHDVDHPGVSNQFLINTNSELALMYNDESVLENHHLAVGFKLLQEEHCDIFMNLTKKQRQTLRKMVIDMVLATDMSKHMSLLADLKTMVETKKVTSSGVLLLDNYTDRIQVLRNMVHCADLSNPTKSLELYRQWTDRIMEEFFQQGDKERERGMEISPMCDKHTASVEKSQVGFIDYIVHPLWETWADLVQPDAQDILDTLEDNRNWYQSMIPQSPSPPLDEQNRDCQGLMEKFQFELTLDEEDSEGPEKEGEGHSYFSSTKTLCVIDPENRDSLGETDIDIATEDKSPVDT
How it was run: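 The readout is membrane depolarisation from a cAMP-sensing CNG channel, detected with a potential dye at ex 535/em 590. Cells were HEK293-derived (endogenous PDE-IV) at 1000 cells/well, titrated up to 22.9 uM final.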

[5] = qHTS Assay for Lipid Storage Modulators (AID 1519; calls by dose curve); conditions: Drosophila S3 cells, BODIPY lipid droplet/cell ratio, laser cytometry, cells loaded with oleic acid
How it was run: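 Cells seeded at 5,000 per well were treated with compounds over a concentration series and loaded with oleic acid (400 uM, as added). Lipid droplet fluorescence (488 nm excitation, 500-530 nm channel) was read by laser-scanning cytometry and normalized to 20 uM Triacsin C.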

[6] = molecular target: Lysosomal acid glucosylceramidase (Homo sapiens) (UniProt P04062); assay: Glucocerebrosidase-p2 (AID 348; in the data active = potency below about 10 µM; also: potency is read from the fitted curve at half-maximal effect); conditions: purified GBA, blue fluorogenic substrate, 40 min
Lysosomal acid glucosylceramidase (Homo sapiens), sequence (P04062 whole entry, looked up): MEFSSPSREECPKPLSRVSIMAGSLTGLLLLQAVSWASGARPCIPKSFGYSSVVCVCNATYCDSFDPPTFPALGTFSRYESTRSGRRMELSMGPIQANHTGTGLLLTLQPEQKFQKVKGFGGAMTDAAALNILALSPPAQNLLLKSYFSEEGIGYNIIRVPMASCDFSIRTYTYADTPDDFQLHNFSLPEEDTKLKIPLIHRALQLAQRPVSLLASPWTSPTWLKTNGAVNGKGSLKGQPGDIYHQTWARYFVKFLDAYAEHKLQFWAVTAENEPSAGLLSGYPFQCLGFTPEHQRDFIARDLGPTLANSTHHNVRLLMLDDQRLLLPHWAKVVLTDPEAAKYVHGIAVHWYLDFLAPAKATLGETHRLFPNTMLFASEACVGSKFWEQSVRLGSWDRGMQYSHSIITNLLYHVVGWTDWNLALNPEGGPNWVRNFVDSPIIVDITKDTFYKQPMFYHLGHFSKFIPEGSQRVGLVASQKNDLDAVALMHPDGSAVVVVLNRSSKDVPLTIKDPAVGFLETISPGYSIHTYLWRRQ
How it was run: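 Compounds titrated from 0.6 nM upwards against 0.2 nM enzyme in pH 5.9 citric acid/KH2PO4, taurocholate, tween-20; blue fluorogenic substrate 80 uM, 40 min room temperature, stopped and read Ex 365/Em 440 for AC50.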

[7] = molecular target: Cytochrome P450 1A2 (Homo sapiens) (UniProt P05177); assay: p450-cyp1a2 (AID 410; calls by dose curve;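 also: -100% = full effect of reference inhibitor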); conditions: recombinant CYP1A2, luciferin-ME demethylation, luminescence; series mostly up to 57 µM
Cytochrome P450 1A2 (Homo sapiens), sequence (P05177 whole entry, looked up): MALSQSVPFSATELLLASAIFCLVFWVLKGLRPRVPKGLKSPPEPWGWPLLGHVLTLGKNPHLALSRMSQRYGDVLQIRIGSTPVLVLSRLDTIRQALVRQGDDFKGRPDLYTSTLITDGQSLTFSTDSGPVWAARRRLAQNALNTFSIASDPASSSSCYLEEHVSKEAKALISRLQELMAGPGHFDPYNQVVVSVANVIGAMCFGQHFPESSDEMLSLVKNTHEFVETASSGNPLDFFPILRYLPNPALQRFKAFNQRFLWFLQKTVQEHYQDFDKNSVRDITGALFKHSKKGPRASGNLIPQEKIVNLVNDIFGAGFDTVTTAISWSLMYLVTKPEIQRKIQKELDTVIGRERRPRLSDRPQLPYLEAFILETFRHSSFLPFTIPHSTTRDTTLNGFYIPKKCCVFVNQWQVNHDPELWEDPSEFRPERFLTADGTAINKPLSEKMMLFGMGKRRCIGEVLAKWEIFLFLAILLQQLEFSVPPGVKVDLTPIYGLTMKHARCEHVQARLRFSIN
How it was run: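 Luminescent readout of luciferin formed from Luciferin-ME by human CYP1A2; data normalized against complete inhibition by 57 uM furafylline. Enzyme 20nM, substrate 100uM at Km, 100mM KPO4 buffer, 60 min reaction at room temperature.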

[8] = molecular target: Glucocorticoid receptor (Homo sapiens) (UniProt P04150); assay: GR-EFC Redistribution (AID 451; calls by dose curve; also: potency is read from the fitted curve at half-maximal effect); conditions: CHO-K1 GR-EFC translocation, beta-gal luminescence, 2 h
Glucocorticoid receptor (Homo sapiens), sequence (P04150 whole entry, looked up, the tested form may be a part): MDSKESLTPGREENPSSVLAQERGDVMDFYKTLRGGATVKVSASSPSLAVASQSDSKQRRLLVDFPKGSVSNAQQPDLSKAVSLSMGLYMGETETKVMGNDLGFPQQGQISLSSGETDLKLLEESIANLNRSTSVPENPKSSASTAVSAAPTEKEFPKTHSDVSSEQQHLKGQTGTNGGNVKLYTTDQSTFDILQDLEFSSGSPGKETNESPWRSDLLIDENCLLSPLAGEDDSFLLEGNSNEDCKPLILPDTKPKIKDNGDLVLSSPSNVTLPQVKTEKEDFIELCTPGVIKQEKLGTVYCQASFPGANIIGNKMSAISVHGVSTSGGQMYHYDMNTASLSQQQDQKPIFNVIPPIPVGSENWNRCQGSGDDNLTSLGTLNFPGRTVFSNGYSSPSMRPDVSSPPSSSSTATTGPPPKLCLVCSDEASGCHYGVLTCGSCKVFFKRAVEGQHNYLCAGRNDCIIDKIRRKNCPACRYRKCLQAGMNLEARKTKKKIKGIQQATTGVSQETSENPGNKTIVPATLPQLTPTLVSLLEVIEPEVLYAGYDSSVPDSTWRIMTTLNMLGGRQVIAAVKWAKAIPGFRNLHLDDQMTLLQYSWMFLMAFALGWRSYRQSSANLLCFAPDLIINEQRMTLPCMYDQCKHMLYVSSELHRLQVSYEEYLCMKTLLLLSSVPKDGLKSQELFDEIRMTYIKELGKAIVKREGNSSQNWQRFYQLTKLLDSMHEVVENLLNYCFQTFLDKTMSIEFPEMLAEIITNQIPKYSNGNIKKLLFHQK
How it was run: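 CHO-K1 cells stably expressing nuclear-localized β-gal enzyme acceptor and GR fused C-terminally to the enzyme donor fragment; ligand-driven nuclear translocation restores β-gal by complementation. Compounds titrated up to 46 uM final, 2 h at 37 °C; luminescence read.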

[9] = molecular target: Cytochrome P450 3A4 (Homo sapiens) (UniProt P08684); assay: qHTS Assay for Activators of Cytochrome P450 3A4 (AID 885; active = well fitted curve in the direction sought with a large enough effect; an effect the other way counts as inactive or inconclusive; also: nearly all actives have a fitted effect of over 65% in size); conditions: recombinant CYP3A4, Luciferin-PPXE luminescence, 60 min; series mostly up to 57.1 µM
Cytochrome P450 3A4 (Homo sapiens), sequence (P08684 whole entry, looked up): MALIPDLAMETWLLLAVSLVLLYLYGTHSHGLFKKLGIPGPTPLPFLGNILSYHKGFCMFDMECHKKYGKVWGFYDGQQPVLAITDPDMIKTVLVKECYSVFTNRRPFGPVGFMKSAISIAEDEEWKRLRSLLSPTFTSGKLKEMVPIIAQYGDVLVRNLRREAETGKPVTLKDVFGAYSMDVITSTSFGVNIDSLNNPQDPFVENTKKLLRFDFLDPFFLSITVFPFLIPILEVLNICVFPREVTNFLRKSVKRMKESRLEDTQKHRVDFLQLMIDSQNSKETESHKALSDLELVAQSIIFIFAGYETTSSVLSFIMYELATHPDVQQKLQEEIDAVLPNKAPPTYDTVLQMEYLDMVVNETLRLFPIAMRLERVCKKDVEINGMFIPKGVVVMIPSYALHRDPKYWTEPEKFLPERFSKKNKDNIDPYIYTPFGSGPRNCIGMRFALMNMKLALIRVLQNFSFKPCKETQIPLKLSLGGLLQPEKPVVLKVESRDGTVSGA
How it was run: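 Steps: enzyme/substrate mix dispensed; compound added, 10 min RT; NADPH regeneration solution added, 60 min RT; luciferin detection buffer stops reaction; 20 min later luminescence measured.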

[10] = Primary qHTS for small molecule stabilizers of the endoplasmic reticulum resident proteome: Secreted ER Calcium Modulated Protein (SERCaMP) assay (AID 1508630; active = well fitted curve in the direction sought with a large enough effect; an effect the other way counts as inactive or inconclusive; also: % is scaled to controls: 0 for no effect and ±100 for the full control effect); conditions: SH-SY5Y GLuc-SERCaMP (Gaussia luciferase released on ER calcium loss) secretion, thapsigargin, luminescence; series mostly up to 38.4 µM
How it was run: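 GLuc-SERCaMP-expressing SH-SY5Y cells, pretreated 16 h with compound, are challenged with thapsigargin to empty ER calcium stores; after 4 h, coelenterazine is added directly to the medium and luminescence is imaged.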

[11] = NFAT Signaling Pathway (AID 444); conditions: Jurkat NFAT-bla M1, carbachol, beta-lactamase ratio, 5 h; at 7.69 µM (top of the series) unless noted
How it was run: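 Jurkat cells carrying an NFAT-driven β-lactamase reporter and co-transfected muscarinic M1 receptor were treated with compound plus carbachol (1 uM final, an EC50 level) for 5 h at 37 °C. CCF4 loading followed for 1 h at RT; 460/530 nm ratio gave %activity.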

[12] = molecular target: Glucocorticoid receptor (Homo sapiens) (UniProt P04150); assay: GR-GFP Redistribution (AID 450;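 active = compounds whose dose series gives a full or clear partial fitted curve of increased nuclear translocation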; also: potency is read from the fitted curve at half-maximal effect); conditions: U2OS GR-GFP nuclear translocation, laser cytometry, 2 h
[13] = molecular target: Ubiquitin carboxyl-terminal hydrolase 1 (Homo sapiens) (UniProt O94782); assay: Inhibitors of USP1/UAF1: Pilot qHTS (AID 504865; active = well fitted curve in the direction sought with a large enough effect; an effect the other way counts as inactive or inconclusive;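 also: rhodamine fluorescence freed from ubiquitin-rhodamine substrate followed over time; top concentration of the series differs between compounds; % is scaled to controls: 0 for no effect and ±100 for the full control effect; nearly all actives have a fitted effect of over 35% in size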); conditions: purified USP1/UAF1, Ub-rhodamine cleavage fluorescence; series mostly up to 54.9 µM
Ubiquitin carboxyl-terminal hydrolase 1 (Homo sapiens), sequence (O94782 whole entry, looked up): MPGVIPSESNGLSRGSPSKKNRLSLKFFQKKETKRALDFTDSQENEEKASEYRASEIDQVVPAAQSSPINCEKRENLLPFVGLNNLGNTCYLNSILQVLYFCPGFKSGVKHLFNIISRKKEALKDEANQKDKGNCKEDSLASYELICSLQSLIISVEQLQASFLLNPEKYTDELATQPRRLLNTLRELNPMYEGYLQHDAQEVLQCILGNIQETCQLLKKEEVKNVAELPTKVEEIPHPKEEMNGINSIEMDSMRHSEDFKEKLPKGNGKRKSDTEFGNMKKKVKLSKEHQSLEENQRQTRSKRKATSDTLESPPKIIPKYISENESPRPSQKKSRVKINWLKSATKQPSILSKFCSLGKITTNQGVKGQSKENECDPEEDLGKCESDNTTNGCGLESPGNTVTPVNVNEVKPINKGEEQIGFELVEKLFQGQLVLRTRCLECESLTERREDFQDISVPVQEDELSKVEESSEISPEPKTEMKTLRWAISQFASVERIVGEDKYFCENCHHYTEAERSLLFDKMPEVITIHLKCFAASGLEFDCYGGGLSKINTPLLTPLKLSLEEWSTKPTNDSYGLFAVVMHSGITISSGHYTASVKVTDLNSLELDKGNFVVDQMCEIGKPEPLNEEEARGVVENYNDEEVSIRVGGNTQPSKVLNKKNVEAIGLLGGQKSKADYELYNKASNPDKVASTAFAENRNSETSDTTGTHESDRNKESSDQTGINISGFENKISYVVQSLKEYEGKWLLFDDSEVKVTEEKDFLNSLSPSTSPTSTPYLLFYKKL
How it was run: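 1nM USP1/UAF1 + cpd, 15 min RT; start w/ Ub-Rho 150nM final; kinetic FL 480/540 nm, 6 reads q60 s. Buffer 50mM HEPES pH 7.8, 0.5mM EDTA, 1mM TCEP, 0.01% Tween-20, 0.1 mg/ml BSA.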

[14] = measured here: cell count channel max response
[15] = measured here: lipid channel max response
[16] = at 7.69 µM (top of the series) unless noted

CCCNC[C@H](O)COc1ccccc1C(=O)CCc1ccccc1
-13.7% and -51.9%: max response [5, 15]
inactive: activity change, negative = inhibition ([1]; at 17.2 µM (top of the series)) 6.84% | activity change, negative = inhibition ([1]; at 38 µM (top of the series)) 18.1% and 7.01% | activity, negative = inhibition ([2]; at 17.2 µM (top of the series)) -4.64% | activity, negative = inhibition ([2]; at 38 µM (top of the series)) -19.1% and -13.3% | outcome [3] | Potency [4] | activity change, negative = inhibition ([5]; at 25.7 µM (top of the series)) -1.16% | activity change, negative = inhibition ([5]; at 57.5 µM (top of the series)) -2.08%
-11.4% and -51.8%: max response [5, 14]

N#Cc1cccc(NC(=O)N2CC[C@@]3(CCCNC3)C2)c1
-6.65%: max response [5, 14]
inactive: Potency [6] > 11.4 µM | activity change, negative = inhibition [1, 16] 9.42% | Potency [7] | activity, negative = inhibition [2, 16] -4.17% | Potency [8] > 46 µM | outcome [3] | Potency [4] | Potency [9] | activity change, negative = inhibition ([5]; at 57.5 µM (top of the series)) 1.94% | Potency [10]
-1.99%: max response [5, 15]

COc1ccc(NC(=O)N2CC3(CCN(C(=O)c4c(C)noc4C)CC3)C2)cc1
5.82%: max response [5, 14]
14.2%: max response [5, 15]
inactive: Potency [6] > 11.4 µM | activity change, negative = inhibition [1, 16] 4.05% | Potency [7] | activity, negative = inhibition [2, 16] -8.69% | Potency [8] > 46 µM | Potency [4] | activity change, negative = inhibition ([5]; at 57.5 µM (top of the series)) 4.67% | Potency [10]

COc1ccc(C(=O)N2CCC[C@@]3(CCN(Cc4ccc(C#N)cc4)C3)C2)cc1
inactive: Potency [6] > 11.4 µM | activity change, negative = inhibition [1, 16] -1.6% | Potency [7] | activity change, negative = inhibition [11] -4.67% | activity, negative = inhibition [2, 16] 3.73% | Potency [8] > 46 µM | outcome [3] | Potency [4] | Potency [9] | Potency [10]

CN(C)Cc1ccccc1-c1cncnc1Nc1ccncc1
inactive: Potency [6] > 11.4 µM | activity change, negative = inhibition [1, 16] -25.5% | activity change, negative = inhibition [11] 10.2% | activity, negative = inhibition [2, 16] 5.07% | Potency [12] > 46 µM | Potency [8] > 46 µM | outcome [3] | Potency [4] | Potency [13] | Potency [10]
